Source: paper PMC7862700, “An all-to-all approach to the identification of sequence-specific readers for epigenetic DNA modifications on cytosine”

Legend:
Experiment in all cases: DAPPL (digital affinity profiling via proximity ligation, sequencing); 10 mM Tris-HCl pH 7.5, 50 mM NaCl, 1 mM DTT, 4% glycerol, room temperature, 30 min; GST-TFs on glutathione beads, 16-mer random dsDNA library, 0.1% formaldehyde crosslink after washing; high values mean tight binding
FLI1 = molecular target: T1, FLI1 (Homo sapiens, UniProt Q01543 1-452); settings: protein: recombinant; tags: N-terminal GST; dsDNA, one strand shown
T1 sequence: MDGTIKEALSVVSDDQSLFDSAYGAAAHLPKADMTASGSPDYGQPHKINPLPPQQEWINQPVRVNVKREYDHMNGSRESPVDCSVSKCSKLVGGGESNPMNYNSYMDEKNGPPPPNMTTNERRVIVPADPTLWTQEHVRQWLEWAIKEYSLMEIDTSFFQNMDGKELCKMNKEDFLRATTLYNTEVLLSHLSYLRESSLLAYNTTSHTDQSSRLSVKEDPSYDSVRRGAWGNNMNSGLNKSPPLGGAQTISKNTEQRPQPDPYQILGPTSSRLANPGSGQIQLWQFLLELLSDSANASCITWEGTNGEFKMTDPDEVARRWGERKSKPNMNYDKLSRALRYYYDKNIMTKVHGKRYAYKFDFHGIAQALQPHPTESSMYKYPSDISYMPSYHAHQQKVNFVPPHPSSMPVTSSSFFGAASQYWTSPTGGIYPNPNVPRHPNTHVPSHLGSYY
In short: (§1)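 A tag-only sample was pooled with DNA-barcoded human transcription factors that had been expressed in yeast as GST fusions and captured on glutathione beads. The pools were incubated for 30 min at room temperature with 200 nmole of a random double-stranded 16-mer DNA library in Tris/NaCl/DTT/glycerol buffer, then washed, crosslinked with 0.1% formaldehyde, proximity-ligated (BsaI/T4 ligase, 1 h, 37 °C), PCR-amplified and sequenced on an Illumina NextSeq500. Binding signal is each hexamer's read frequency for a factor divided by its frequency for the tag-only sample.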

ELK1 = molecular target: T2, ELK1 (Homo sapiens, UniProt P19419 1-428); settings: protein: recombinant; tags: N-terminal GST; dsDNA, one strand shown
T2 sequence: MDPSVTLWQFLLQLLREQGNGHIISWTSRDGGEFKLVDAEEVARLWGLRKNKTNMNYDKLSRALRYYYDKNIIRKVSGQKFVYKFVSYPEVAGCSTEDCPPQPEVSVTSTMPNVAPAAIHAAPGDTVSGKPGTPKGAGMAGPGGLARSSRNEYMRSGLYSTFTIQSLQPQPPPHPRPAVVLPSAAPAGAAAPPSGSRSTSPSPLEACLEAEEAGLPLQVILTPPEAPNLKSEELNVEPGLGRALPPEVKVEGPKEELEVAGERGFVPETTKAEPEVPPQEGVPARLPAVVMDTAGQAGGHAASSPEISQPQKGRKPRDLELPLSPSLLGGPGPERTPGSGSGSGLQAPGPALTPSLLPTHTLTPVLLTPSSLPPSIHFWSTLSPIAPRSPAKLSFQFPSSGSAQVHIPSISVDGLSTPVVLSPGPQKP
In short: as §1

GABPA = molecular target: T3, GABPA (Homo sapiens, UniProt Q06546 1-454); settings: protein: recombinant; tags: N-terminal GST; dsDNA, one strand shown
T3 sequence: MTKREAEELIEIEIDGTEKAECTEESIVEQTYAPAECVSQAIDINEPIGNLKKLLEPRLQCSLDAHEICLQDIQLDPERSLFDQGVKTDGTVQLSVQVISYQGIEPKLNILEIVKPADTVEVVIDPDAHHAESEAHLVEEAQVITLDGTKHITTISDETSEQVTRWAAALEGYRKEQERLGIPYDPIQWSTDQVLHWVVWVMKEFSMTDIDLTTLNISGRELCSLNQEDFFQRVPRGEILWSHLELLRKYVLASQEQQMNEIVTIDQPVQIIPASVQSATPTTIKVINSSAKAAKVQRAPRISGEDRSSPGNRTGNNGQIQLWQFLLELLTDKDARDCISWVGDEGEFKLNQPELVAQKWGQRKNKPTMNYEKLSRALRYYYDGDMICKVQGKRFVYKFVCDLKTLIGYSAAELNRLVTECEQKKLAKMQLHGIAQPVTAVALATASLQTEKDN
In short: as §1

ERG = molecular target: T4, ERG (Homo sapiens, UniProt P11308 1-479); settings: protein: recombinant; tags: N-terminal GST; dsDNA, one strand shown
T4 sequence: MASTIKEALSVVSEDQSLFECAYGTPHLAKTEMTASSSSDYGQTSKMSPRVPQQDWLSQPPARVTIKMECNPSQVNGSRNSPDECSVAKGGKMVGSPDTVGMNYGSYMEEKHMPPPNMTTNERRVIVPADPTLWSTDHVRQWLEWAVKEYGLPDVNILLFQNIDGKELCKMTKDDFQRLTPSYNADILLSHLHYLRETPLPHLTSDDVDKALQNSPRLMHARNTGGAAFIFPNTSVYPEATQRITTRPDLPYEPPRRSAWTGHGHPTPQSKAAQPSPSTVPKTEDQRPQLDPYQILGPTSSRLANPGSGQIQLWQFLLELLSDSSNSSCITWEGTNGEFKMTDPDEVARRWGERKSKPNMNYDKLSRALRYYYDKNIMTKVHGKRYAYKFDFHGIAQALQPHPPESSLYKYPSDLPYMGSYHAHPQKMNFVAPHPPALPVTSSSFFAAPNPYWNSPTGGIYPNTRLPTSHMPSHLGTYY
In short: as §1

ELF1 = ELF1 (Homo sapiens, UniProt P32519 1-619); settings: protein: recombinant; tags: N-terminal GST; dsDNA, one strand shown
Chain of ELF1 (P32519 whole entry): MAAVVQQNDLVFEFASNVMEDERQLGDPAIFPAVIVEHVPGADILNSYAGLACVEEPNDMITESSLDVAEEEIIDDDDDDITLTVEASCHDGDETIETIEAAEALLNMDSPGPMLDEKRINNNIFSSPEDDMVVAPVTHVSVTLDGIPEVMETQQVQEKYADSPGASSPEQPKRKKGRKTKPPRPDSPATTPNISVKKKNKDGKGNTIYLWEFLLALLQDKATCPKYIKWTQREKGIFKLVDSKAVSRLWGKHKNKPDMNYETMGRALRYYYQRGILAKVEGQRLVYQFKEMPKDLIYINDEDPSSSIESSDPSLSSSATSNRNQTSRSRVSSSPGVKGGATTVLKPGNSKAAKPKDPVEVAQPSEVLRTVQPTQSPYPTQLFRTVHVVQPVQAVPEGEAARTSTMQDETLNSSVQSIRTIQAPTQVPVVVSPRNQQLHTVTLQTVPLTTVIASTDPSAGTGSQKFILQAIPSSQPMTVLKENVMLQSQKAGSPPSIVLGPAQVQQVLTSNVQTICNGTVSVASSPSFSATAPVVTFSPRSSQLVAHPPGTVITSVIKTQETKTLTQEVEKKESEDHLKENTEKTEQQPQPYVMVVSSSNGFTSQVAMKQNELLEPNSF
In short: as §1

EHF = molecular target: T5, EHF (Homo sapiens, UniProt Q9NZC4 1-300); settings: protein: recombinant; tags: N-terminal GST; dsDNA, one strand shown
T5 sequence: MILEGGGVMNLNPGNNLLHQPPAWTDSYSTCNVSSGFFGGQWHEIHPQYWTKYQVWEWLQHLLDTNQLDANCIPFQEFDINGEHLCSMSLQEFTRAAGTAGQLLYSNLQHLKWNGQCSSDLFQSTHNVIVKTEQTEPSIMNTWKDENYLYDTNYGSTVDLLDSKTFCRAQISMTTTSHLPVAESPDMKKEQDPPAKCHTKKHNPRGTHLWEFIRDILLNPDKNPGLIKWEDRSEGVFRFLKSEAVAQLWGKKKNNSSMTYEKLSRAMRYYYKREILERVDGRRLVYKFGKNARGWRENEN
In short: as §1

SPIB = SPIB (Homo sapiens, UniProt Q01892 1-262); settings: protein: recombinant; tags: N-terminal GST; dsDNA, one strand shown
Chain of SPIB (Q01892 whole entry): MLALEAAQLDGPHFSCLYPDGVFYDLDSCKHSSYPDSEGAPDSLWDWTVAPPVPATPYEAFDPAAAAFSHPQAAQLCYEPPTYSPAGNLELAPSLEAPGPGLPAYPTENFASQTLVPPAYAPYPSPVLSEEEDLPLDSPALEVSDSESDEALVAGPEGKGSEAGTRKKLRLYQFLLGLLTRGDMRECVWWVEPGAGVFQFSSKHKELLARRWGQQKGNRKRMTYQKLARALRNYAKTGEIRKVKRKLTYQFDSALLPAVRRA
In short: as §1

ELK3 = molecular target: T6, ELK3 (Homo sapiens, UniProt P41970 1-407); settings: protein: recombinant; tags: N-terminal GST; dsDNA, one strand shown
T6 sequence: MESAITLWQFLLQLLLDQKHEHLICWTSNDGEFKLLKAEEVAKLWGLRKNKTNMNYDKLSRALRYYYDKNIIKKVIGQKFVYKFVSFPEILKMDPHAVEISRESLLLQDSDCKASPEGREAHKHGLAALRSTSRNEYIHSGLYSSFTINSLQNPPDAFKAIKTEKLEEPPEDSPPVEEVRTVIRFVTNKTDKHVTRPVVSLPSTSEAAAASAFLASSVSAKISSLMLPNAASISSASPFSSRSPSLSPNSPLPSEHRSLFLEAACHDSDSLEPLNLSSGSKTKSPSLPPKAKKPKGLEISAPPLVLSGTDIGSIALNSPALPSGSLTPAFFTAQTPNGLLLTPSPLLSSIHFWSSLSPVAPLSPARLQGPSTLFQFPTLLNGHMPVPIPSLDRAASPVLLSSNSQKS
In short: as §1

FEV = molecular target: T7, FEV (Homo sapiens, UniProt Q99581 1-238); settings: protein: recombinant; tags: N-terminal GST; dsDNA, one strand shown
T7 sequence: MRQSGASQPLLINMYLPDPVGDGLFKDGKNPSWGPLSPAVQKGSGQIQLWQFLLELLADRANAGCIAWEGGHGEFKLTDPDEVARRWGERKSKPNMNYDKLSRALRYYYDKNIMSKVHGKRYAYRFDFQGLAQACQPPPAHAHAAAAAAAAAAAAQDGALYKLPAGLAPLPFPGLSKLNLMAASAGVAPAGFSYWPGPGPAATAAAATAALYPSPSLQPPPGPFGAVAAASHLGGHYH
In short: as §1

ETV5 = ETV5 (Homo sapiens, UniProt P41161 1-510); settings: protein: recombinant; tags: N-terminal GST; dsDNA, one strand shown
Chain of ETV5 (P41161 whole entry): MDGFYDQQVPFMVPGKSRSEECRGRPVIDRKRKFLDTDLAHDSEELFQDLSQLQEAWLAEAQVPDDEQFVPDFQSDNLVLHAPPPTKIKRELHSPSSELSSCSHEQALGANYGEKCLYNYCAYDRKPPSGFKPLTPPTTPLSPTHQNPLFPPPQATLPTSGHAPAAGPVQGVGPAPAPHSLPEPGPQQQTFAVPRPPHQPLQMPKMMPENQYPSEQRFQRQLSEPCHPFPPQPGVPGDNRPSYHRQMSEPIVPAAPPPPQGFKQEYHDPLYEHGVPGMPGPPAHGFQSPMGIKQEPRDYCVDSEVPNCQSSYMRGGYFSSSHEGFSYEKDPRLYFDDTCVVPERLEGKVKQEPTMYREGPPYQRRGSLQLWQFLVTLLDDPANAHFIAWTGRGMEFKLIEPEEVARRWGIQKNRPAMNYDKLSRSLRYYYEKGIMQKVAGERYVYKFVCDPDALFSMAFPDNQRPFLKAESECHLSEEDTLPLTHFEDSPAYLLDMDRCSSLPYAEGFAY
In short: as §1

HSF1 = HSF1 (Homo sapiens, UniProt Q00613 1-529); settings: protein: recombinant; tags: N-terminal GST; chain copies: 3; dsDNA, one strand shown
Chain of HSF1 (Q00613 whole entry): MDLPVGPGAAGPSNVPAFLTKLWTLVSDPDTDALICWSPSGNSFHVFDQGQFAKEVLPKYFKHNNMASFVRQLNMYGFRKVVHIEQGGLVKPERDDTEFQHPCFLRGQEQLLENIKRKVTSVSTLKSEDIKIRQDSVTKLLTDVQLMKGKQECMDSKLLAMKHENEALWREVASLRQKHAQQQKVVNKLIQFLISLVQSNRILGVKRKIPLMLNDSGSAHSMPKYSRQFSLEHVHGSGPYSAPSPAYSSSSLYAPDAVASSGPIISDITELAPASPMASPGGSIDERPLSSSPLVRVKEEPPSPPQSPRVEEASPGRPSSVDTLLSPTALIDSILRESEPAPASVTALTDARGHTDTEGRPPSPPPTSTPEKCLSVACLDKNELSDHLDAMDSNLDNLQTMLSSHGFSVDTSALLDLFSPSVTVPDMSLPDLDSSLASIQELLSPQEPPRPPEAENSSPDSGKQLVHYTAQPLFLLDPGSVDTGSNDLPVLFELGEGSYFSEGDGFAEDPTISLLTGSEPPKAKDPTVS
In short: as §1

ELF4 = ELF4 (Homo sapiens, UniProt Q99607 1-663); settings: protein: recombinant; tags: N-terminal GST; dsDNA, one strand shown
Chain of ELF4 (Q99607 whole entry): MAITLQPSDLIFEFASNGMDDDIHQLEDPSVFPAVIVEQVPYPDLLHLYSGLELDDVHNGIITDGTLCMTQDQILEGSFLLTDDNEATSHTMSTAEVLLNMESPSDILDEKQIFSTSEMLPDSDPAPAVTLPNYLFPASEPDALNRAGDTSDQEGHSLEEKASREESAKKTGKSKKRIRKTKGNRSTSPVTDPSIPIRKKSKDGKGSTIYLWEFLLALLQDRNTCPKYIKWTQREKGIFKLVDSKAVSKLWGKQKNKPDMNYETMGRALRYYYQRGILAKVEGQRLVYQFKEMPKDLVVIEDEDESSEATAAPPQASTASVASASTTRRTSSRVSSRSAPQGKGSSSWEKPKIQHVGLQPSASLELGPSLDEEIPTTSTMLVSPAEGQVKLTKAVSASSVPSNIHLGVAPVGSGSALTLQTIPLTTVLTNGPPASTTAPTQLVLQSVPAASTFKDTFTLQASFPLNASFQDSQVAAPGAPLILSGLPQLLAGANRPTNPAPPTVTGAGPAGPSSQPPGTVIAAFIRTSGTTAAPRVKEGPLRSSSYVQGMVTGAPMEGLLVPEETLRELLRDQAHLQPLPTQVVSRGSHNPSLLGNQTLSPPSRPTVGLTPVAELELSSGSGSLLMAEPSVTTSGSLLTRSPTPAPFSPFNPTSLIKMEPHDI
In short: as §1

ELK4 = molecular target: T8, ELK4 (Homo sapiens, UniProt P28324-2 1-405); settings: protein: recombinant; tags: N-terminal GST; dsDNA, one strand shown
T8 sequence: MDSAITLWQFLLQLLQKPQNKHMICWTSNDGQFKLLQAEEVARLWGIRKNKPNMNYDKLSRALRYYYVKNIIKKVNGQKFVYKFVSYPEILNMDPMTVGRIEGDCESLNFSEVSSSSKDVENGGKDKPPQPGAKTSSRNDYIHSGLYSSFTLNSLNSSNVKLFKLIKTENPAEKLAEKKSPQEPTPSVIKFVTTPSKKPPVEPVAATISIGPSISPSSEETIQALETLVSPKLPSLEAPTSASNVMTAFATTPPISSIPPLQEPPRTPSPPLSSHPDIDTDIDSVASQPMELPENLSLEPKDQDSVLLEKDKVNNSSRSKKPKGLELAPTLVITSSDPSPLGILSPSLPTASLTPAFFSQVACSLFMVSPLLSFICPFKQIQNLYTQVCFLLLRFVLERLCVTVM
In short: as §1

ETV2 = molecular target: T9, ETV2 (Homo sapiens, UniProt O00321 1-342); settings: protein: recombinant; tags: N-terminal GST; dsDNA, one strand shown
T9 sequence: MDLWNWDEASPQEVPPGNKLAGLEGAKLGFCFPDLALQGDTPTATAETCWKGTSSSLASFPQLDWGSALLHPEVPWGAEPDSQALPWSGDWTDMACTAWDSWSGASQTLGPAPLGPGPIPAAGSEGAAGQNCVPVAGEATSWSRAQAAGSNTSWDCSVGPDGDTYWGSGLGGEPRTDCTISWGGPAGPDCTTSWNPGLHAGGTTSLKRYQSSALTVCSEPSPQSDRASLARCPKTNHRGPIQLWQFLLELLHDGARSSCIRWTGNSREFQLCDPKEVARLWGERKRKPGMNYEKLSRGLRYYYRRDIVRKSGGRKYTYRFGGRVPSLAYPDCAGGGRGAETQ
In short: as §1

CRX = CRX (Homo sapiens, UniProt O43186 1-299); settings: protein: recombinant; tags: N-terminal GST; dsDNA, one strand shown
Chain of CRX (O43186 whole entry): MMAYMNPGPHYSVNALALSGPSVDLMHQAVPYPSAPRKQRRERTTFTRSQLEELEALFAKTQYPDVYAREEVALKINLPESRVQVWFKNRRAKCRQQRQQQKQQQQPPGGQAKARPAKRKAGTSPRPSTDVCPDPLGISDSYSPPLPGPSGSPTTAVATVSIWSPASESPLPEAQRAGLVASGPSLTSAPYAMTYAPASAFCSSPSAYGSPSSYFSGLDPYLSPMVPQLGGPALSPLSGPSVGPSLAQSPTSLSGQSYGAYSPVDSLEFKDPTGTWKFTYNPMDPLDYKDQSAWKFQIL
In short: as §1

ETV1 = ETV1 (Homo sapiens, UniProt P50549 1-477); settings: protein: recombinant; tags: N-terminal GST; dsDNA, one strand shown
Chain of ETV1 (P50549 whole entry): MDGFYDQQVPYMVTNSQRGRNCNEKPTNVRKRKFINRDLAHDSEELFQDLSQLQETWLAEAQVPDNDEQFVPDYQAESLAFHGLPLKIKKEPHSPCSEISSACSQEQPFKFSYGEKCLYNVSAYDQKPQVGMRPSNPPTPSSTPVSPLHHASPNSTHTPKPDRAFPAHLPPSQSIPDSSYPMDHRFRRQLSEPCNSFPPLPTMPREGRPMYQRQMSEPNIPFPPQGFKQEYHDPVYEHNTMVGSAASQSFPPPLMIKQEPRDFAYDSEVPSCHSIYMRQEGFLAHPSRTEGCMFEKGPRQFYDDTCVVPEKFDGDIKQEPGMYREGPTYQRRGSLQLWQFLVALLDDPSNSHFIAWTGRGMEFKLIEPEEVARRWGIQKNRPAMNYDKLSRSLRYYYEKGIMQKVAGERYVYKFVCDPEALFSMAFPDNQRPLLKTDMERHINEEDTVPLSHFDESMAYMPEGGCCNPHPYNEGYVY
In short: as §1

SPI1 = SPI1 (Homo sapiens, UniProt P17947 1-270); settings: protein: recombinant; tags: N-terminal GST; dsDNA, one strand shown
In short: as §1

ELF3 = molecular target: T10, ELF3 (Homo sapiens, UniProt P78545 1-371); settings: protein: recombinant; tags: N-terminal GST; dsDNA, one strand shown
T10 sequence: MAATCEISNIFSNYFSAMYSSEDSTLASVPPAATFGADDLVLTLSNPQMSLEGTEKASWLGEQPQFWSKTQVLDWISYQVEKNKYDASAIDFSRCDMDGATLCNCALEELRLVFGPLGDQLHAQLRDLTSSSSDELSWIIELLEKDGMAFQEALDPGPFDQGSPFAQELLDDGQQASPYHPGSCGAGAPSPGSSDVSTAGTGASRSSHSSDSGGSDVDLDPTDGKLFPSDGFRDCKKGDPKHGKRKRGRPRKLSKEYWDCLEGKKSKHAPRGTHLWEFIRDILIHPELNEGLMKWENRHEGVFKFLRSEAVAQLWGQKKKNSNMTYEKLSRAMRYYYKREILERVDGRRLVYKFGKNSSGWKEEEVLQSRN
In short: as §1

## TCAAGG
FLI1
  binding signal: 1.05 fold enrichment (6-mer frequency, TF over GST control)
ELK1
  binding signal: 1.05 fold enrichment (6-mer frequency, TF over GST control)
GABPA
  binding signal: 1.05 fold enrichment (6-mer frequency, TF over GST control)
ERG
  binding signal: 1.1 fold enrichment (6-mer frequency, TF over GST control)
ELF1
  binding signal: 1.07 fold enrichment (6-mer frequency, TF over GST control)
EHF
  binding signal: 1.09 fold enrichment (6-mer frequency, TF over GST control)
SPIB
  binding signal: 1.04 fold enrichment (6-mer frequency, TF over GST control)
ELK3
  binding signal: 1.19 fold enrichment (6-mer frequency, TF over GST control)
FEV
  binding signal: 1.08 fold enrichment (6-mer frequency, TF over GST control)
ETV5
  binding signal: 1.03 fold enrichment (6-mer frequency, TF over GST control)
HSF1
  binding signal: 1.04 fold enrichment (6-mer frequency, TF over GST control)
ELF4
  binding signal: 1.01 fold enrichment (6-mer frequency, TF over GST control)
ELK4
  binding signal: 1.07 fold enrichment (6-mer frequency, TF over GST control)
ETV2
  binding signal: 1.19 fold enrichment (6-mer frequency, TF over GST control)
CRX
  binding signal: 1.09 fold enrichment (6-mer frequency, TF over GST control)
ETV1
  binding signal: 1.12 fold enrichment (6-mer frequency, TF over GST control)

## CGAGTT
FLI1
  binding signal: 1.16 fold enrichment (6-mer frequency, TF over GST control)
ELK1
  binding signal: 1.1 fold enrichment (6-mer frequency, TF over GST control)
GABPA
  binding signal: 1.02 fold enrichment (6-mer frequency, TF over GST control)
ELF1
  binding signal: 1.16 fold enrichment (6-mer frequency, TF over GST control)
EHF
  binding signal: 1.04 fold enrichment (6-mer frequency, TF over GST control)
SPI1
  binding signal: 1.09 fold enrichment (6-mer frequency, TF over GST control)
SPIB
  binding signal: 1.07 fold enrichment (6-mer frequency, TF over GST control)
ELK3
  binding signal: 1.14 fold enrichment (6-mer frequency, TF over GST control)
ETV5
  binding signal: 1.1 fold enrichment (6-mer frequency, TF over GST control)
HSF1
  binding signal: 1.07 fold enrichment (6-mer frequency, TF over GST control)
ELF4
  binding signal: 1.06 fold enrichment (6-mer frequency, TF over GST control)
ELK4
  binding signal: 1.1 fold enrichment (6-mer frequency, TF over GST control)
ETV2
  binding signal: 1.11 fold enrichment (6-mer frequency, TF over GST control)
ELF3
  binding signal: 1.16 fold enrichment (6-mer frequency, TF over GST control)
ETV1
  binding signal: 1.04 fold enrichment (6-mer frequency, TF over GST control)
